Laboratory results as given in PubChem BioAssay (NCATS).
Records with an inconclusive call do not appear. Activity calls are given as the source filed them. Calls follow the shape of the dose curve; as a rule, active = well fitted curve in the direction sought with a large enough effect; inconclusive = small, poorly fitted or top-dose-only effect, or another doubt; inactive = no such curve, though single readings can be large; an effect the other way counts as inactive or inconclusive.

How the values were obtained:
[1] = molecular target: Protein phosphatase 1D (Homo sapiens) (UniProt O15297); test: RapidFire Mass Spectrometry qHTS Assay for Modulators of WT P53-Induced Phosphatase 1 (WIP1) (AID 1347424);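 also: amount of dephosphorylated VEPPL-S-QETFS peptide product formed by WIP1; series mostly up to about 63 µM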
In short: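 RapidFire mass spectrometry measured dephosphorylated peptide after 5 min room-temperature reaction of 2 uM VEPPL-pS-QETFS with 10 nM WIP1 (50 mM Tris-HCl pH 7.5, 30 mM MgCl2, 0.1 mM EGTA, BSA), following 1 hr compound preincubation; 1 uM isotope-labelled product standard.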

[2] = molecular target: Protein phosphatase 1D (Homo sapiens) (UniProt O15297); test: Rhodamine-PBP qHTS Assay for Modulators of WT P53-Induced Phosphatase 1 (WIP1) (AID 1347425)
In short: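 Read-out: Rhodamine-PBP fluorescence (ex 525/em 598 nm) for released Pi, read each minute for 11 min after adding 10 uM VEPPL-pS-QETFS; signal taken as f1 minus pre-substrate f0. Enzyme 5 nM WIP1 with 1 hr room-temperature compound preincubation.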

[3] = Primary qHTS for inhibitors of La Crosse Virus (LACV) - induced cell death in SH-SY5Y cells (AID 1508616);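 also: top concentration of the series differs between compounds; higher means more rescue of cells from virus-induced death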
In short: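 SH-SY5Y, 6000 cells/well; cpd via pin tool in DMSO; LACV 0.01 MOI; 6 d 37C 5% CO2; ATPLite, 5 min RT; luminescence normalized to ±virus DMSO controls.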

[4] = molecular target: Calcium and integrin-binding protein 1 (Homo sapiens) (UniProt Q99828); test: Primary qHTS for Identification of Calcium Integrin Binding Protein 1 (CIB1) Competitor (AID 1508620);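 also: GST tagged CIB1 binding a fluorescein labelled alphaIIb integrin peptide tracer; top concentration of the series differs between compounds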
In short: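 CIB1-GST (1 uM final) and compound incubated 15 min at room temperature before adding FITC-alphaIIb peptide tracer (100 nM final). Competition for binding read by fluorescence polarization (ex 480, em 540) after another 15 min at room temperature.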

Measured: Potency

Chain of Calcium and integrin-binding protein 1 (Homo sapiens) (Q99828 whole entry, looked up): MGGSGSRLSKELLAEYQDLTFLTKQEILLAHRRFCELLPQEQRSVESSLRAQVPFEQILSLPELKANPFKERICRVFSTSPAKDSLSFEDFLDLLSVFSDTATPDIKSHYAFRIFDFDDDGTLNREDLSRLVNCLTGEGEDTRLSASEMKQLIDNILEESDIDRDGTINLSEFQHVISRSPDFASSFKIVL
Chain of Protein phosphatase 1D (Homo sapiens) (O15297 whole entry, looked up): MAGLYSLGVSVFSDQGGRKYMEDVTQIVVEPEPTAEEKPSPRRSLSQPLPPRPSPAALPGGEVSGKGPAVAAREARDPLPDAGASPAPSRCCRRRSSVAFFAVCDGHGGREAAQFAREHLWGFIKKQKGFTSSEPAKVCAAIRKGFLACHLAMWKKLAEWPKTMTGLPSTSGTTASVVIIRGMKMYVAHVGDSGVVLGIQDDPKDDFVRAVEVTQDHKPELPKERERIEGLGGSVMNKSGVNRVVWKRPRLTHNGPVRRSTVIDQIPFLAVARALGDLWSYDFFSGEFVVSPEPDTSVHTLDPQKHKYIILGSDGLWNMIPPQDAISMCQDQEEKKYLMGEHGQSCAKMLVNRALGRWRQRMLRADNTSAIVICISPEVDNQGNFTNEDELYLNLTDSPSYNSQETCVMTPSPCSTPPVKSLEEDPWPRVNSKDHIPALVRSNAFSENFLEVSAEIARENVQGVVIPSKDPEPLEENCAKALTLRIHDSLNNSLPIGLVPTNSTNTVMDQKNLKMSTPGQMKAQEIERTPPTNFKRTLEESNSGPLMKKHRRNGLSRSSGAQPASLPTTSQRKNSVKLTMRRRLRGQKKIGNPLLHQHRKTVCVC

C#C[C@]1(O)CC[C@H]2[C@@H]3CCC4=CC(=O)CC[C@@H]4[C@H]3CC[C@@]21CC
inactive: [1] | [2] | [3] | [4]

Cc1cc2c(OCC(CNC(C)(C)C)OC(=O)c3ccccc3)cccc2[nH]1 (centres undefined)
inactive: [1] | [2] | [3] | [4]

CC(C)n1c(/C=C/[C@@H](O)C[C@@H](O)CC(=O)O)c(-c2ccc(F)cc2)c2ccccc21
inactive: [1] | [2] | [3] | [4]

C[C@@H](O)[C@H]1C(=O)N2C(C(=O)O)=C([C@H]3CCCO3)S[C@H]12
inactive: [1] | [2] | [3] | [4]

O=C(O)CCc1nc2ccccc2[nH]1
inactive: [1] | [2] | [3] | [4]

COc1ccc(S(=O)(=O)N2c3ccc(Cl)cc3[C@@](O)(c3ccccc3Cl)[C@H]2C(=O)N2CCC[C@@H]2C(N)=O)cc1OC
inactive: [1] | [2] | [3] | [4]

O=[N+]([O-])c1ccc(/C=N\O)o1
inactive: [1] | [2] | [3] | [4]

CN(C)CCOC(=O)C(c1ccccc1)C1(O)CCCC1 (centres undefined)
inactive: [1] | [2] | [3] | [4]

O=C(NCCc1c[nH]c2ccccc12)c1cccnc1
inactive: [1] | [2] | [3] | [4]

Cc1ncc(CO)c(C=O)c1O
inactive: [1] | [2] | [3] | [4]

FC(F)(F)C(F)(F)C(F)(F)C(F)(F)C(F)(F)C(F)(F)C(F)(F)C(F)(F)Br
inactive: [1] | [2] | [3] | [4]
